# Reference: PubChem BioAssay (EPA / NIEHS)
# Results filed as inconclusive are left out. Calls of active or inactive are those of the source. The calls were made as follows: active = hit-call score of the fitted dose curve at least 0.9, where 1 is the maximum; inconclusive = response in the unintended direction; inactive = score below 0.9.
# Experiments:
# [1] = target: AR (gene 367) (UniProt P10275); experiment: ACEA_AR_antagonist_80hr: ACEA Biosciences xCELLigence Real-Time Cell Analysis on Androgen Receptor Antagonism for Proliferation (AID 2283787);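 also: 22Rv1 human prostate cancer cells with growth followed by electrical impedance; hits lower the impedance growth signal relative to DMSO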
# Outline: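 22Rv1 cells in assay medium, growth tracked by electrical impedance; compounds eight-point 1:4 dilutions from 100 uM final, duplicate plates. Endpoint at 80 h; loss of signal versus DMSO.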
# [2] = ATG_M_06_XSP1: Attagene TRANS-FACTORIAL Multi-Species (XSP1) HepG2 Assay for M06 Transcription Factor (Internal Marker) (AID 2283790)
# Outline: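 Transfected HepG2 multi-reporter system treated 24 h in the presence of 3 nM 6-alpha-fluorotestosterone. The M06 internal marker transcript was quantified by RT-PCR with capillary electrophoresis as a background control, and gain of signal was scored versus DMSO.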
# [3] = ATG_M_61_XSP1: Attagene TRANS-FACTORIAL Multi-Species (XSP1) HepG2 Assay for M61 Transcription Factor (Internal Marker) (AID 2283797)
# Outline: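 HepG2 cells transiently transfected with multiplexed GAL4-driven reporter units, dosed 24 h with 3 nM 6-alpha-fluorotestosterone present. Reporter mRNA quantified by RT-PCR, 6-FAM labelling, HpaI digestion and capillary electrophoresis; internal-marker background control, gain of signal versus DMSO.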
# [4] = target: Peroxisome proliferator-activated receptor gamma (Homo sapiens) (UniProt P37231); experiment: ATG_hPPARg_XSP1: Attagene TRANS-FACTORIAL Multi-Species (XSP1) HepG2 Assay for human Peroxisome Proliferator-activated Receptor gamma (PPARg) (AID 2283800)
# Outline: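 HepG2 cells transiently transfected with GAL4-UAS reporter units carrying chimeric NR-Gal4 proteins; 3 nM 6-alpha-fluorotestosterone present. After 24 h dosing, reporter mRNA quantified by RT-PCR and capillary electrophoresis; gain of signal relative to DMSO.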
# [5] = tested on: zebrafish Peroxisome Proliferator-activated Receptor gamma (PPARg), gene 557037; experiment: ATG_zfPPARg_XSP1: Attagene TRANS-FACTORIAL Multi-Species (XSP1) HepG2 Assay for zebrafish Peroxisome Proliferator-activated Receptor gamma (PPARg) (AID 2283801)
# Outline: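 HepG2 cells transiently transfected with GAL4-UAS reporter units including a zebrafish PPARg–GAL4 chimera, dosed 24 h with 3 nM 6-alpha-fluorotestosterone present. Reporter mRNA quantified by RT-PCR, FAM labelling, HpaI digestion and capillary electrophoresis; induction versus DMSO.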
# [6] = target: mouse Peroxisome Proliferator-activated Receptor gamma (PPARg), Pparg (gene 19016) (UniProt P37238); experiment: ATG_mPPARg_XSP1: Attagene TRANS-FACTORIAL Multi-Species (XSP1) HepG2 Assay for mouse Peroxisome Proliferator-activated Receptor gamma (PPARg) (AID 2283802)
# Outline: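 HepG2 cells transiently transfected with GAL4-UAS reporter units driven by mouse PPARg–GAL4 chimera; 3 nM 6-alpha-fluorotestosterone present. After 24 h dosing, reporter mRNA quantified by RT-PCR, fluorescent labelling and capillary electrophoresis; gain of signal versus DMSO.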
# [7] = target: Nuclear receptor subfamily 1 group I member 2 (Mus musculus) (UniProt O54915); experiment: ATG_mPXR_XSP1: Attagene TRANS-FACTORIAL Multi-Species (XSP1) HepG2 Assay for mouse Pregnane X Receptor (PXR) (AID 2283803)
# Outline: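 Transiently transfected HepG2 cells expressing a receptor-Gal4 chimera drive a GAL4-UAS reporter; 3 nM 6-alpha-fluorotestosterone included. Reporter mRNA read 24 h post-dose by RT-PCR and capillary electrophoresis; gain of signal relative to DMSO.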
# [8] = target: zebrafish Thyroid Hormone Receptor alpha (TRa), thraa (gene 30670) (UniProt Q98867); experiment: ATG_zfTRa_XSP1: Attagene TRANS-FACTORIAL Multi-Species (XSP1) HepG2 Assay for zebrafish Thyroid Hormone Receptor alpha (TRa) (AID 2283807)
# Outline: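 HepG2 cells transiently transfected with GAL4-UAS reporter units including a zebrafish TRa–Gal4 chimera, dosed 24 h with 3 nM 6-alpha-fluorotestosterone present. Reporter mRNA quantified by RT-PCR and capillary electrophoresis; gain versus DMSO.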
# [9] = target: zebrafish Thyroid Hormone Receptor beta (TRb), thrb (gene 30607) (UniProt Q9PVE4); experiment: ATG_zfTRb_XSP1: Attagene TRANS-FACTORIAL Multi-Species (XSP1) HepG2 Assay for zebrafish Thyroid Hormone Receptor beta (TRb) (AID 2283809)
# Outline: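 HepG2 cells transiently transfected with multiplexed GAL4-UAS reporter units expressing chimeric zebrafish TRb–Gal4. Dosed 24 h with 3 nM 6-alpha-fluorotestosterone present; reporter mRNA measured by RT-PCR, HpaI digestion and capillary electrophoresis; gain of signal versus DMSO.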
# [10] = target: AR (gene 367) (UniProt P10275); experiment: ACEA_AR_agonist_80hr: ACEA Biosciences xCELLigence Real-Time Cell Analysis on Androgen Receptor Agonism for Proliferation (AID 2283783);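 also: hits increase impedance growth signal above DMSO baseline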
# Outline: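 Proliferation of 22Rv1 prostate cancer cells tracked by electrical impedance, endpoint taken at 80 hours after dosing. Eight-point 1:4 dilutions from 100 uM maximum final, duplicate; testosterone and MG132 as positive controls, assay media as negative.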
# [11] = STM_H9_NormalizedViability: Cytotoxicity Assessment at 120 hours in the Stemina devTOX quickPredict H9 human embryonic stem cell (hESC)-based Assay (AID 2283784)
# Outline: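 Undifferentiated H9 hESCs kept pluripotent were exposed to compound, with media and chemical replaced every 24h. CellTiter-Fluor protease-substrate fluorescence was background-corrected and normalized per plate to the 0.1% DMSO vehicle; signal loss indicates reduced viability.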
# [12] = target: Estrogen receptor beta (Homo sapiens) (UniProt Q92731); experiment: ATG_hERb_XSP1: Attagene TRANS-FACTORIAL Multi-Species (XSP1) HepG2 Assay for human Estrogen Receptor (ESR2) (AID 2283788)
# Outline: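 HepG2 cells transiently transfected with GAL4-UAS multiplexed reporter units, 3 nM 6-alpha-fluorotestosterone present; 24 h exposure. Reporter mRNA measured by RT-PCR, fluorescent labelling and capillary electrophoresis; gain of signal fitted against DMSO.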
# [13] = target: GAL4 Transcription Factor (Internal Marker), GAL4 (gene 855828) (UniProt P04386); experiment: ATG_GAL4_XSP1: Attagene TRANS-FACTORIAL Multi-Species (XSP1) HepG2 Assay for GAL4 Transcription Factor (Internal Marker) (AID 2283789)
# Outline: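 HepG2 cells transiently transfected with multiplexed GAL4-UAS reporter units were exposed for 24 h with 3 nM 6-alpha-fluorotestosterone present. Reporter mRNA was quantified by RT-PCR, FAM labelling, HpaI digestion and capillary electrophoresis; background-control readout, gain-of-signal versus DMSO.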
# [14] = target: frog Thyroid hormone Receptor alpha (TRa), thra-a (gene 397942) (UniProt P15204); experiment: ATG_frTRa_XSP1: Attagene TRANS-FACTORIAL Multi-Species (XSP1) HepG2 Assay for frog Thyroid hormone Receptor alpha (TRa) (AID 2283804)
# Outline: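 HepG2 cells transiently transfected with frog TRa-GAL4 chimeric reporter units, dosed 24 hr with 3 nM 6-alpha-fluorotestosterone present; reporter mRNA quantified by RT-PCR, fluorescent labelling and capillary electrophoresis, gain of signal versus DMSO.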
# [15] = target: human Thyroid hormone Receptor alpha (TRa), THRA (gene 7067) (UniProt P10827); experiment: ATG_hTRa_XSP1: Attagene TRANS-FACTORIAL Multi-Species (XSP1) HepG2 Assay for human Thyroid hormone Receptor alpha (TRa) (AID 2283805)
# Outline: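 HepG2 cells transiently transfected with GAL4-UAS reporter units expressing chimeric NR-Gal4 proteins, dosed 24 hours with 3 nM 6-alpha-fluorotestosterone present. Reporter mRNA measured by RT-PCR and capillary electrophoresis; gain of signal fitted versus DMSO.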
# [16] = tested on: turtle Thyroid Hormone Receptor, alpha (TRa), gene 101949057; experiment: ATG_trTRa_XSP1: Attagene TRANS-FACTORIAL Multi-Species (XSP1) HepG2 Assay for turtle Thyroid Hormone Receptor, alpha (TRa) (AID 2283806)
# Outline: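 HepG2 cells transiently transfected with GAL4-UAS reporter units and chimeric receptor-Gal4 constructs, with 3 nM 6-alpha-fluorotestosterone present. Reporter mRNA was quantified 24 h after dosing by RT-PCR, 6-FAM labelling and capillary electrophoresis; gain of signal versus DMSO.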
# [17] = ATG_M_19_XSP1: Attagene TRANS-FACTORIAL Multi-Species (XSP1) HepG2 Assay for M19 Transcription Factor (Internal Marker) (AID 2283798)
# Outline: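 HepG2 cells transiently transfected with multiplexed GAL4-UAS reporter units, dosed 24 h with 3 nM 6-alpha-fluorotestosterone present for partial AR stimulation. Reporter mRNA measured by RT-PCR with capillary electrophoresis; gain-of-signal fitted relative to DMSO.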
# [18] = ATG_M_32_XSP1: Attagene TRANS-FACTORIAL Multi-Species (XSP1) HepG2 Assay for M32 Transcription Factor (Internal Marker) (AID 2283799)
# Outline: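 HepG2 cells transiently transfected with multi-species TRANS reporter units, dosed 24 h with 3 nM 6-alpha-fluorotestosterone present. Internal-marker reporter mRNA quantified by RT-PCR and capillary electrophoresis; positive-direction fit versus DMSO.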
# Sequence of zebrafish Thyroid Hormone Receptor beta (TRb), thrb (gene 30607) (Q9PVE4 whole entry, looked up, the tested form may be a part): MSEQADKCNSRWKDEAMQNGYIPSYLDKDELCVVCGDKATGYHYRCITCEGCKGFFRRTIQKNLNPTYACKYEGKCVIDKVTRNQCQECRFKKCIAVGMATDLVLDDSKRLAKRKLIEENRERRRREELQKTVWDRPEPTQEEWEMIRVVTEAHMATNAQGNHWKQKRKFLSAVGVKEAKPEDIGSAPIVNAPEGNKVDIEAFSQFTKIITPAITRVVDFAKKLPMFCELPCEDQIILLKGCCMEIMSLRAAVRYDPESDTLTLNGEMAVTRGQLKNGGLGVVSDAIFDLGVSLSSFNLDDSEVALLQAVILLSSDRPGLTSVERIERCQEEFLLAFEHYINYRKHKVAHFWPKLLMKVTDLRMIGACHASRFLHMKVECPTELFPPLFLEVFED
# Sequence of zebrafish Thyroid Hormone Receptor alpha (TRa), thraa (gene 30670) (Q98867 whole entry, looked up, the tested form may be a part): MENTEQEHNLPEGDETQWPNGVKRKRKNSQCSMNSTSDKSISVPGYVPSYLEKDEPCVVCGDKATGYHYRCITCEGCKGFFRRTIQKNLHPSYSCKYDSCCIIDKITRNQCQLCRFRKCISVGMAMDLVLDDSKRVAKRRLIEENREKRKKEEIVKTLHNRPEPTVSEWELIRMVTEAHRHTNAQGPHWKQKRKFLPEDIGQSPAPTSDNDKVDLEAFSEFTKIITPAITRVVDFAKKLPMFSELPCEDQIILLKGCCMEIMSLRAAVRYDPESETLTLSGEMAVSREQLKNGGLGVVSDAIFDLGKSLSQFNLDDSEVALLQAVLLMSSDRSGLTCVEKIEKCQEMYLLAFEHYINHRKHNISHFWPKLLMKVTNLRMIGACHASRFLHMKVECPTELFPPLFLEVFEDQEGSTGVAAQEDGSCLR
# Sequence of AR (gene 367) (P10275 whole entry, looked up): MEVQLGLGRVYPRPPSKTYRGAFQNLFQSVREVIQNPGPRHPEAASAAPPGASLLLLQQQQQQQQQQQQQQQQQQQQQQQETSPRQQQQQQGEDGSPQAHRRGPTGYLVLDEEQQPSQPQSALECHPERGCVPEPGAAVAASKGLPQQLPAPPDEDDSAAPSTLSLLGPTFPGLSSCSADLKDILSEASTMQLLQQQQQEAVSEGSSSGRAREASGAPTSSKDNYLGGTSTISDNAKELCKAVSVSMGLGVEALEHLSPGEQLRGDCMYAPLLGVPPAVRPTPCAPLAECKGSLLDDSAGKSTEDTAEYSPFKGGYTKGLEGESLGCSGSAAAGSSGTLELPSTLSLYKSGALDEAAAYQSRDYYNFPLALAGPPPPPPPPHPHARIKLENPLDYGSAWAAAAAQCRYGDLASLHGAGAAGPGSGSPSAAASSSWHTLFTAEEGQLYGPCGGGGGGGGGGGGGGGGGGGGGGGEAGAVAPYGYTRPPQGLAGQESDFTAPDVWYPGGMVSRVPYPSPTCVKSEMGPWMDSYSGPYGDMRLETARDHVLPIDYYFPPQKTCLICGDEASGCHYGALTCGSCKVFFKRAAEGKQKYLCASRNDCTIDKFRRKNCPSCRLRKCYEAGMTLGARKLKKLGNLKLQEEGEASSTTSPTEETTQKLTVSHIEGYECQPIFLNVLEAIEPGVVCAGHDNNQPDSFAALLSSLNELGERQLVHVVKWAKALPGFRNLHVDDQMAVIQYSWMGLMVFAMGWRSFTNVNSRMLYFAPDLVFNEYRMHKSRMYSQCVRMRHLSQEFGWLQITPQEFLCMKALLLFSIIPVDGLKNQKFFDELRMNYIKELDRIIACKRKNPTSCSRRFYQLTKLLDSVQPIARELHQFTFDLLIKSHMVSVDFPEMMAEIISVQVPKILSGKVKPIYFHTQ
# Sequence of Nuclear receptor subfamily 1 group I member 2 (Mus musculus) (O54915 whole entry, looked up, the tested form may be a part): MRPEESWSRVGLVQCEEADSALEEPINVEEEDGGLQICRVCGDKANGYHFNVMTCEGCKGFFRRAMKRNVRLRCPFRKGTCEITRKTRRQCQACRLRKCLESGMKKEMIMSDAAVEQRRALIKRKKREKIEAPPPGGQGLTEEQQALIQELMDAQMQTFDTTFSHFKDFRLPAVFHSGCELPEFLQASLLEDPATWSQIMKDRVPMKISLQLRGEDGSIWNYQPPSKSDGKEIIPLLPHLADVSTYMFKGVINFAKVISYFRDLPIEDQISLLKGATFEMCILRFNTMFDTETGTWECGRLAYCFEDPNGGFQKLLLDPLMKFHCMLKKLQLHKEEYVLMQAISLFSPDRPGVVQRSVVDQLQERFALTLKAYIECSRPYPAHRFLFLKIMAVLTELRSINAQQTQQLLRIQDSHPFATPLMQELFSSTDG
# Sequence of mouse Peroxisome Proliferator-activated Receptor gamma (PPARg), Pparg (gene 19016) (P37238 whole entry, looked up, the tested form may be a part): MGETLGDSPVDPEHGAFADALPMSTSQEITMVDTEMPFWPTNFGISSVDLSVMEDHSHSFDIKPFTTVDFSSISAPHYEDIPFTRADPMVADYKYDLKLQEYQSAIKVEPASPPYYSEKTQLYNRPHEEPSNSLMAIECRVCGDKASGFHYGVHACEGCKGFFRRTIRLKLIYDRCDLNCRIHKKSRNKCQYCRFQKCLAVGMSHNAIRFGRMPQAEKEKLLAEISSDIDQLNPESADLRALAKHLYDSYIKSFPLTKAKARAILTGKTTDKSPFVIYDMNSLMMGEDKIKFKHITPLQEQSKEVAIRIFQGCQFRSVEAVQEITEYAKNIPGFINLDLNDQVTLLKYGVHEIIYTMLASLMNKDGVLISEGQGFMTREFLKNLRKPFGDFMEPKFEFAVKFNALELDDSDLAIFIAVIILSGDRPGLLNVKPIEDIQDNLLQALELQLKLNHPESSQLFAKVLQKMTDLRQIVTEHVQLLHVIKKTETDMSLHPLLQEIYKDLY
# Sequence of frog Thyroid hormone Receptor alpha (TRa), thra-a (gene 397942) (P15204 whole entry, looked up, the tested form may be a part): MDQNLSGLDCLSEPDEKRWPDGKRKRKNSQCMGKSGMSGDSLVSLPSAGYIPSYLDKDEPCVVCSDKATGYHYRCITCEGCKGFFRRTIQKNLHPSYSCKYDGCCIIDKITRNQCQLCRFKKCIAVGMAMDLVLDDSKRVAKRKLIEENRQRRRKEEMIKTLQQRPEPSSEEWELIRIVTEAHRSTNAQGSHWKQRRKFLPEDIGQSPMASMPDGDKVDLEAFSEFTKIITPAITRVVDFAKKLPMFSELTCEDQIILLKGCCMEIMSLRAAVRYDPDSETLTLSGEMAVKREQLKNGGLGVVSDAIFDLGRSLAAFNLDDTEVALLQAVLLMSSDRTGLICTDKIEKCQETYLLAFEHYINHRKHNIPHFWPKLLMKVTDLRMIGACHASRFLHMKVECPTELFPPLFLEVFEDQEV
# Sequence of Peroxisome proliferator-activated receptor gamma (Homo sapiens) (P37231 whole entry, looked up, the tested form may be a part): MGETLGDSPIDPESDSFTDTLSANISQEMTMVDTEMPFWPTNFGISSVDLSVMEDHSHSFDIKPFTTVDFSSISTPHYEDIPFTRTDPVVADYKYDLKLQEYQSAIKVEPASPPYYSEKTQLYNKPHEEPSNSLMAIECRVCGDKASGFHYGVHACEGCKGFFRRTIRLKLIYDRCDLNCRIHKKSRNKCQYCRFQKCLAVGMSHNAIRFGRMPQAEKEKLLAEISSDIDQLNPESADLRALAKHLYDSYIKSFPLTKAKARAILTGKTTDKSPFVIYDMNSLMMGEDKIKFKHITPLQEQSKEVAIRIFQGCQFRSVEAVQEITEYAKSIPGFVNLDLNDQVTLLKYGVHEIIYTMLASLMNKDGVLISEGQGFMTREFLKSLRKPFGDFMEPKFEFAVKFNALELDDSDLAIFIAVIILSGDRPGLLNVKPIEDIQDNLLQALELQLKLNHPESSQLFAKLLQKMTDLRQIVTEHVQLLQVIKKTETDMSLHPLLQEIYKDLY
# Sequence of Estrogen receptor beta (Homo sapiens) (Q92731 whole entry, looked up, the tested form may be a part): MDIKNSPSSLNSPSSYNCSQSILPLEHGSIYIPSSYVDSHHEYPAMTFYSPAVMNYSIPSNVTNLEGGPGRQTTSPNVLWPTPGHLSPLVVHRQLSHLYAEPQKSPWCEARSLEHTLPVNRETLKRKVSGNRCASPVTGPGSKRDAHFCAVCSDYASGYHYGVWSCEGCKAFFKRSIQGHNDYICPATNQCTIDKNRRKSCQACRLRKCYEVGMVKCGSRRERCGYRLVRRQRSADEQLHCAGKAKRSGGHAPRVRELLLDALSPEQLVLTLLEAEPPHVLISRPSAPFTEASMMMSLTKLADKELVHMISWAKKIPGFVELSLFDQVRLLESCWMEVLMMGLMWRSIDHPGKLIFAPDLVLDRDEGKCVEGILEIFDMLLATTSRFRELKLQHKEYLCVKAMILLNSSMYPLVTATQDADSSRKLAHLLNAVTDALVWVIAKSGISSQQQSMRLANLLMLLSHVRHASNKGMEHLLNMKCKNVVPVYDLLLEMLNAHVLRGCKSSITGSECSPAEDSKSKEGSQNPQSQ
# Sequence of GAL4 Transcription Factor (Internal Marker), GAL4 (gene 855828) (P04386 whole entry, looked up, the tested form may be a part): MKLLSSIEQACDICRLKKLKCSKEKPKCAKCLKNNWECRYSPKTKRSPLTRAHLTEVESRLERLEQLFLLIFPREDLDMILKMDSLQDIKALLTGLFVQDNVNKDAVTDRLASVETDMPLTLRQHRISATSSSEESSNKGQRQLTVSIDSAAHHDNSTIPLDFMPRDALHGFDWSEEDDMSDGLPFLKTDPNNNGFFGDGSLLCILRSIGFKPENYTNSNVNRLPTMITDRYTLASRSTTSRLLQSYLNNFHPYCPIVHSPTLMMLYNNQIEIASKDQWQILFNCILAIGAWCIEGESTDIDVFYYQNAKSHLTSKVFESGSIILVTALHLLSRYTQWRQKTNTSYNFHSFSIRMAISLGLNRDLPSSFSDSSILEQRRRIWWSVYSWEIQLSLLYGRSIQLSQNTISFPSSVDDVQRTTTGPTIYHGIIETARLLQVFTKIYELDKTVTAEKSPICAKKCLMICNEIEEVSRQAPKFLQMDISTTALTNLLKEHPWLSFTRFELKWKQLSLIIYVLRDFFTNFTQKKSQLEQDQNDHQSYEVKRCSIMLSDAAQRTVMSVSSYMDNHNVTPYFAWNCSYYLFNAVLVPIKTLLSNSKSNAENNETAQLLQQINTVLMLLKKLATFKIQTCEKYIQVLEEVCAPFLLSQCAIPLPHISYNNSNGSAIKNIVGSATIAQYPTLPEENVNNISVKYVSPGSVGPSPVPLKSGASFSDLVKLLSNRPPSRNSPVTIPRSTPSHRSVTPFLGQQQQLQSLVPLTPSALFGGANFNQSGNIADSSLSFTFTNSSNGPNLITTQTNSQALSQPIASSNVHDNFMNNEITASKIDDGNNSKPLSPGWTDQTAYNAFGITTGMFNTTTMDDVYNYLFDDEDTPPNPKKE
structure (smiles),measurement,setting,value
CCC(=O)C(CC(C)N(C)C)(c1ccccc1)c1ccccc1 (centres undefined),AC50,[1],28.2 µM (active)
CCOP(=S)(OCC)Oc1nc(Cl)c(Cl)cc1Cl,AC50,[1],74.9 µM (active)
COP(=O)(OC)O/C(=C\Cl)c1cc(Cl)c(Cl)cc1Cl,outcome,[1],inactive
same,outcome,[2],inactive
same,outcome,[3],inactive
same,AC50,[4],14 µM (active)
same,outcome,[5],inactive
same,AC50,[6],32.3 µM (active)
same,AC50,[7],30.3 µM (active)
same,outcome,[8],inactive
same,outcome,[9],inactive
CCN1CCC2(CC1)COc1cc3c(cc12)N(C(=O)c1ccc(-c2ccc(-c4nnc(C)o4)cc2C)cc1)CC3,outcome,[10],inactive
same,AC50,[11],8.14 µM (active)
same,AC50,[1],8.66 µM (active)
Cc1ccccc1C(=O)Nc1cccc(OC(C)C)c1,outcome,[1],inactive
CC12CC1(C)C(=O)N(c1cc(Cl)cc(Cl)c1)C2=O (centres undefined),outcome,[11],inactive
same,AC50,[1],78.4 µM (active)
same,outcome,[12],inactive
same,outcome,[13],inactive
same,outcome,[2],inactive
same,outcome,[3],inactive
same,outcome,[4],inactive
same,AC50,[6],39.2 µM (active)
same,AC50,[7],19.7 µM (active)
same,outcome,[14],inactive
same,outcome,[15],inactive
same,outcome,[16],inactive
same,outcome,[8],inactive
same,outcome,[9],inactive
O=C(O)C(Cl)(Cl)Cl,outcome,[11],inactive
CC(C)(C)CC(C)(C)c1ccc(O)cc1,outcome,[10],inactive
same,AC50,[12],2.74 µM (active)
same,outcome,[2],inactive
same,outcome,[3],inactive
same,outcome,[17],inactive
same,outcome,[18],inactive
same,outcome,[5],inactive
same,outcome,[7],inactive
same,outcome,[14],inactive
same,outcome,[16],inactive
same,outcome,[8],inactive
same,outcome,[9],inactive
COP(=S)(OC)Oc1ccc(Sc2ccc(OP(=S)(OC)OC)cc2)cc1,outcome,[1],inactive
C[C@@H]1C[C@@H]([C@H](O)CC2CC(=O)NC(=O)C2)C(=O)[C@@H](C)C1,AC50,[11],2.46 µM (active)
C[C@H]1CCCC(=O)CCC/C=C/c2cc(O)cc(O)c2C(=O)O1,outcome,[10],inactive
same,AC50,[1],13.9 µM (active)
O=c1[nH]c(=O)[nH]c(=O)[nH]1,outcome,[10],inactive
same,outcome,[1],inactive
COP(=O)(OC)OC,outcome,[1],inactive
